# Source: PubChem BioAssay
# Compounds with a hit are over-represented: about 2.8% of the library has one in this group of screens.
# Exocytosis inh = LAMP-1 surface exposure blockers, TALL-104 cells – cell-based, flow cytometry, MLPCN library, primary screen; AID 651702, 2012; 360,000 compounds, 0.66% hits; TALL-104 LAMP-1 surface exposure; cells stimulated with thapsigargin and PMA; inhibition, % at 10 µM;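 active means inhibition above about 55%, limit read from the data; inconclusive means no clear call, values can overlap the other calls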
# IDE inh = human IDE inhibitors in live cells, primary screen, fluorescence polarization, HEK cells, FAbetaB substrate; inhibition, % at 5.59 µM; FAbetaB cleavage; 320,000 compounds, 0.41% hits; Insulin-degrading enzyme (Homo sapiens), P14735;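 active means percent inhibition above the average of all tested compounds plus 3 SD, set per screening campaign, cut at about 16% in these data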;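 further: IDE supplied by intact live HEK cells; FP after avidin binding of uncleaved biotin substrate so inhibition keeps polarization high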
# Target sequence (P14735 whole entry, looked up): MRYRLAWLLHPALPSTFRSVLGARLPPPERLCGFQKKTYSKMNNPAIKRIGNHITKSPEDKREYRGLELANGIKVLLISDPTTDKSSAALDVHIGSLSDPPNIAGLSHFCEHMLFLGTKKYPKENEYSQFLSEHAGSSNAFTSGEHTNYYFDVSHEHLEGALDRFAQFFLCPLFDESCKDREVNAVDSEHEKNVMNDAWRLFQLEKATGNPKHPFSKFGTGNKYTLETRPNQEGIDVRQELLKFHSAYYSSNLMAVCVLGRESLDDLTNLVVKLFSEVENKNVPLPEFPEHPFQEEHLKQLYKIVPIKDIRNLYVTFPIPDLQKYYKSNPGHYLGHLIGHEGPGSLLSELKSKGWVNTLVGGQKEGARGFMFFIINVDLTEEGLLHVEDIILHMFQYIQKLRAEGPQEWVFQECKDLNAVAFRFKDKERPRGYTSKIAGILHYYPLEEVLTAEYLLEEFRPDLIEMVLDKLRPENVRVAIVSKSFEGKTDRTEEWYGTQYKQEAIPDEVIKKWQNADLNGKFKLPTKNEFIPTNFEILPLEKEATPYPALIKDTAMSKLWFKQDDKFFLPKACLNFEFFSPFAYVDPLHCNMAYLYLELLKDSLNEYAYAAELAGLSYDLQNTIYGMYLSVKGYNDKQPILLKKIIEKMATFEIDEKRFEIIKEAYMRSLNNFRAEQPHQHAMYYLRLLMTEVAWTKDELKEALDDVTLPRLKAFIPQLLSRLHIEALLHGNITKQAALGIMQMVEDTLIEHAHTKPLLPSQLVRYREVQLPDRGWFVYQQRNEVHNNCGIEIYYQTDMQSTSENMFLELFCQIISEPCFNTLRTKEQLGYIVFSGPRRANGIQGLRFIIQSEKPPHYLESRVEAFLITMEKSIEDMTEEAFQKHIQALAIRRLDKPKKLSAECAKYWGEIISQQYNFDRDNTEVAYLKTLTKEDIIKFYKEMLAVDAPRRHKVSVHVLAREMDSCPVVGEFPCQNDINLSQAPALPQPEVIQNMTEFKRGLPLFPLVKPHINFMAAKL
# IDE cell activ = human IDE activators in live cells, primary screen, fluorescence polarization, HEK cells, FAbeta-B substrate; Insulin-degrading enzyme (Homo sapiens), P14735; FAbeta-B cleavage; 0% vehicle, 100% cell-free pure enzyme wells; activation, % at 5.96 µM; 340,000 compounds, 0.073% hits; AID 493087, 2011;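 active means activation above the mean of all tested compounds plus 3 SD, set per screening campaign, cut at about 17% in these data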
# PP1 inh = PP1-alpha phosphatase inhibitors, primary screen, counter-screen for PP5 inhibitor project, biochemical, fluorescence, OMFP substrate, single point | purified PP1alpha | inhibition, % at 6.7 µM | 320,000 compounds, 0.9% hits | AID 2235, 2010;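 active means inhibition above the mean inhibition of all tested compounds plus 3 SD, computed separately for each screening campaign, cut at about 15% in these data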
# PP5 primary = PP5 phosphatase inhibitors, primary screen, biochemical, fluorescence; Serine/threonine-protein phosphatase 5 (Homo sapiens), P53041; purified PP5c, OMFP substrate fluorescence; inhibition, % at 6.7 µM; 320,000 compounds, 0.18% hits; AID 1987, 2009;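 active means inhibition above the campaign's mean inhibition across all tested compounds plus 3 SD, cut at about 9.5% in these data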
# SKKanGAS inh = S. pyogenes SKKanGAS growth inhibitors in kanamycin, primary screen, streptokinase expression inhibitor project, SKKanGAS strain, BacTiter-Glo luminescence; inhibition, % at 7.5 µM; AID 1662, 2009; 300,000 compounds, 1.3% hits; 6 h;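 active means mean replicate score, as percent of positive control median, at least 50; inconclusive means mean below 50 but one replicate at or above 50; inactive means mean and every replicate below 50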;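 further: strain carries kanamycin resistance gene driven by streptokinase promoter and grows in 40 µg/ml kanamycin; loss of luminescence reflects streptokinase promoter inhibition or plain growth inhibition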
# PP1 inh confirm = PP1 phosphatase inhibitors, confirmation, biochemical, fluorescence, OMFP substrate, triplicate; shares compounds with PP1 inh; purified PP1alpha; inhibition, % at 6.7 µM; 1,900 compounds, 52% hits;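 active means mean PP1 inhibition above a set limit taken from the earlier primary screen, cut at about 15% in these data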
# PP5 counter = PP5 phosphatase inhibition by PP1 hits, confirmation, counter-screen for PP1 inhibitor project, biochemical, fluorescence, triplicate | inhibition, % at 6.7 µM | AID 2360, 2010 | 1,900 compounds, 4% hits | shares compounds with PP1 inh | purified PP5c, OMFP fluorescence;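 active means mean PP5 inhibition over triplicate wells above about 9.5% taken from the earlier PP1 screen, limit read from the data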
# A number is an active result; 0 = inactive; ? = inconclusive; - = no result shown.
SMILES,Exocytosis inh,IDE inh,IDE cell activ,PP1 inh,PP5 primary,SKKanGAS inh,PP1 inh confirm,PP5 counter
CC(=O)c1ccc(N(CC(=O)NC2CCCC2)C(=O)c2csnn2)cc1,0,0,0,0,0,0,-,-
Cc1ccc(C(=O)Nc2nc(-c3ccccn3)cs2)s1,0,0,0,34,0,-,32,0
Fc1ccc(Oc2nc(-c3ccccn3)nc3ccccc23)cc1,0,0,-,18,0,0,23,0
CCCCOc1ccc(C2C(C(=O)c3ccc(C)o3)=C(O)C(=O)N2Cc2ccco2)cc1 (stereo not given),0,0,0,33,0,0,30,0
CCOC(=O)Cn1ncn(-c2ccc(OC(F)(F)F)cc2)c1=O,0,0,0,0,0,0,-,-
Cc1c(Cl)cccc1NC(=O)CC1Oc2ccccc2NC1=O (stereo not given),0,0,0,0,0,0,-,-
COc1ccc(NC(=O)c2ccccc2Oc2ccccc2)c(OC)c1,0,0,0,0,0,0,-,-
NC(=O)CC(NC(=O)Cc1ccc(Br)cc1)c1ccc(NCCc2ccccc2F)c([N+](=O)[O-])c1 (stereo not given),0,0,0,24,0,0,25,0
CC(C)C[C@H](NC(=O)c1[nH]cnc1C(=O)N[C@@H](Cc1ccccc1)C(=O)OCc1ccccc1)C(=O)OCc1ccccc1,0,0,0,0,0,0,-,-
O=C(Nc1nc2n(n1)C(c1ccc(Cl)cc1)CC(c1ccc(Cl)cc1)N2)c1ccco1 (stereo not given),-,0,-,23,0,55,16,0
Brc1cccc(C=Nc2cccc3ncccc23)c1,0,0,0,0,0,0,-,-
O=C(Nc1ccc(F)cc1)C(Sc1nc2ccccc2[nH]1)c1ccccc1 (stereo not given),0,0,0,0,0,0,-,-
COc1ccc(OC)c(/C=C/c2ccc3cccc(O)c3n2)c1,0,0,0,19,0,90,18,0
O=C(N/N=C/c1cc([N+](=O)[O-])ccc1O)NC12CC3CC(CC(C3)C1)C2,0,0,0,20,0,0,17,0
Cn1cccc1C(=O)N1CCN(S(=O)(=O)c2ccccc2)CC1,0,0,0,50,0,0,0,0
CCCn1c(=O)c(C(=O)NNC(=O)c2ccccc2[N+](=O)[O-])c(O)c2ccccc21,0,0,0,20,0,0,18,0
CCN(CC(=O)NCc1ccc(Cl)cc1)C(=O)C1CCN(S(=O)(=O)c2ccc(OC)c(OC)c2)CC1,0,0,0,0,0,0,-,-
N#Cc1cc2ccccc2nc1SCC(=O)NC1CC1,0,0,0,0,0,0,-,-
CCOC(=O)c1cnc(-n2nc(C)cc2C)nc1Oc1ccccc1F,0,0,-,0,0,0,-,-
O=C1NC(=S)N/C1=C\c1ccc(N2CCOCC2)cc1,0,0,0,0,0,0,-,-
COc1ccc(C(=O)Nc2ccc(N3CCCC3)cc2)cc1,0,0,0,29,0,0,0,0
Cc1nn(CC(=O)Nc2ccc(C(=O)N3CCCCC3)cc2)c(=O)c2ccccc12,0,0,0,23,0,0,0,0
C#CCn1c(=NC(=O)c2cc(-c3cccs3)nc3ccccc23)sc2cc(S(N)(=O)=O)ccc21,0,0,0,20,0,0,0,0
CCOC(=O)N1CCN(S(=O)(=O)N2CCCC(C(=O)NCc3ccccc3OCC)C2)CC1 (stereo not given),0,-,-,-,-,-,-,-
